The source of these data is PubChem BioAssay (NCI).

This is part of a sample that, as a whole, favours compounds with a hit. Of some 83,000 tested, about 20% had one in any assay.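 The test compound was applied at a single concentration to cells in 96-well plates for 48 hours, and percent growth was recorded.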 A number with no mark means an inactive call. Active and inactive are the calls of the source. How the source made its calls: active means growth percent below 10; inactive means the rest.

The subject of this assay is HL-60(TB) leukemia. Nature of the assay: NCI-60 one-dose screen, 48 h (100 = growth as untreated, 0 = no growth, -100 = all killed). The following applies: 10 µM unless noted.
For the compound `COc1cc(/C=C/C(=O)c2ccc(NC(=O)CSc3nnc(-c4c[nH]c5ccccc45)n3-c3ccccc3)cc2)cc(OC)c1OC`, the growth was 38.6%. In the case of `CNCc1cccc2c1OCCCCCC[C@@](C)(O)CC1(CC1)S(=O)(=O)c1ccc(cc1)-c1cnc(N)c(n1)C(=O)N2`, the growth is -61.1% (active). As to `Cc1[nH]nc2ccc3nc(-c4cnn(CCO)c4)c4c(c3c12)CCCC4`, the growth was 36.9%. On to `S=C(Nc1ccc(OCc2nc3ccccc3[nH]2)cc1)NC1CCCCC1`, for which the growth was 103%. The same measure for `Cn1cc(/C=N/Nc2ccnc3cc(Cl)ccc23)c2ccccc21`: -60.3% (active); for `COc1ccc(-c2nc(SCC(C)C)nc(NCCc3c[nH]c4ccccc34)c2C#N)cc1`: 63.2%; for `Cn1cc(-c2cc(N)n3nc(-c4c[nH]c5ccccc45)cc3n2)c2cccnc21`: -70.9% (active).
